Inconclusive results are not listed. Entries that show only a call come without a potency. Values without a mark were called inactive. Active and inactive are the calls of the source. Calls follow the shape of the dose curve; as a rule, active = well fitted cell-killing curve with a large enough effect; inconclusive = small, poorly fitted or top-dose-only effect, or effect the other way; inactive = no such curve, though single readings can be large or run the other way. Bridge positions count the residues as written; N and C are the ends. Square brackets hold non-standard residues; d marks the D form. Peptide text beside a SMILES is read from it. * marks the point of attachment. ξ: configuration not given here. Octanoyl(6-Me) = CCC(C)CCCCC(=O)*; ξThr(3R) = C[C@@H](O)C(N)C(=O)O; dDab = NCC[C@@H](N)C(=O)O; Dab = NCC[C@H](N)C(=O)O
Potency is read from the fitted curve at half-maximal effect.

A short description of this experiment: Quantitative highthroughput screen to assess conditional lethalithy of SEM cells grown in Human Plasma-Like Medium with dialyzed fetal bovine serum (HPLM+ds) (AID 1963882). Also: nearly all actives have a fitted effect of over 35% in size. Conditions: SEM B-ALL cells in HPLM+ds, CellTiter-Glo viability, 48 h; series mostly up to 45.8 µM. The text has this:
Assay Provider: Jason Cantor Ph.D.
Department of Biochemistry
University of Wisconsin-Madison, Madison, WI, USA
Chemical screening studies have identified drug sensitivities across hundreds of cancer cell lines but most putative therapeutics fail to translate. Discovery and development of drug candidates in models that more accurately reflect nutrient levels in human blood is a major challenge. Here we performed high-throughput screens in conventional versus Human Plasma-Like Medium (HPLM) to identify compounds that were "missed" when screening using the artificial culture condition. Sets of conditional anticancer compounds spanned phases of clinical development and included non-oncology drugs were assessed. […] We also traced conditional phenotypes for several chemotherapeutics to availability of HPLM-specific metabolites and confirmed others for compounds whose reported targets are encoded by nonessential genes. Our findings establish generalizable strategies for exploiting conditional lethality in HPLM to reveal therapeutic candidates and mechanisms of action in cancer cells.
Described herein are the results of each viability screens against three cell lines: NOMO1 (an acute myeloid leukemia cell line); P12-Ichikawa (a T-cell acute lymphoblastic leukemia); and SEM (a B-cell ALL). Each assay was screened using 3 different cell culture media: homemade human plasma-Like medium with 10% dialyzed fetal bovine serum (HPLM+ds); RPMI1640 with 10% untreated FBS and 5mM glucose (RPMI+s); and RPMI1640 with 10% dialyzed fetal bovine serum and 5 mM glucose (RPMI+ds).
PROTOCOL TABLE (as described by Inglese J, Shamu CE and Guy RK. 2007)
SEQUENCE No. (e.g., 1, 2, 3, etc.); […] (e.g., Cells, Incubation, Reagent, etc.); VALUE and DESCRIPTION.
1; Cells; 5 uL; white, solid bottom 1536-well Greiner assay plate.
2; Compounds; 23 nL; Kalypsis pin tool (Wako USA) equipped with a 1536-well pin head to transfer to the assay plates.
3; Incubation; 48 hours; 37C incubation.
4; Reagent; 3 uL; CellTiter Glo (Promega).
5; Incubation; 5 min, room temperature
6; Detection; Luminescence, Viewlux PerkinElmer.
NOTES (numbers refer to Sequence numbers above)
1. Briefly, 5 ul of cell reagent was dispensed using a Multidrop Combi Dispenser. The NOMO1 and SEM cells were plated at 500 cells/well and the P12-Ichikawa line at 1000 cells/well.
2. After seeding the cells, 23 nL of MIPE 4.1 library compounds (in DMSO) were added to each plate using a Kalypsys 1536 Pintool dispenser. Bortezomib at final concentration of […] and DMSO were added to each plate as positive and negative controls respectively. For each screen, MIPE 4.1 compounds were added over an eleven-point concentration range […] in 3-fold dilutions.
3. Each plate was covered with a stainless steel gasketed lid to prevent evaporation and incubated for 48 hour at 37C, 95% relative humidity, and 5% CO2.
4-5. Three microliter CellTilter-GloTM luminescent substrate mix (Promega) reagent was added to the assay plate and incubated at room temperature for 5 min.
6. The luminescence signal was measured using a ViewLux (PerkinElmer) multiplate reader with a 2 second exposure time per plate. Data for each compound were normalized as percent viability such that measurements for DMSO and the empty well controls in each plate were defined as 100% and 0%, respectively.
(In general: ATP-based viability assays read luminescence as a measure of living cells.)
With `COc1cccc(N(C)C(=S)Oc2ccc3c(c2)CCCC3)n1`, the Potency result was “inactive”.
Same read-out and setting: in the case of `CC(C)c1cc(C(C)C)c(CC(=O)NS(=O)(=O)Oc2c(C(C)C)cccc2C(C)C)c(C(C)C)c1` it was “inactive”.
`O=C(O)c1cccc(-c2noc(-c3ccccc3F)n2)c1`: the Potency result was “inactive”.
Same read-out and setting: in the case of `CN1N=C(N)c2cn([C@@H]3O[C@H](COP(=O)(O)O)[C@@H](O)[C@@H]3O)c3ncnc1c23` it was 29.6 nM (active); in that of `Cc1ccc(CN2CCNCC2)cc1NC(=O)CNc1ccc(F)c(F)c1`, “inactive”.
The same measure, in the same setting: in the case of `CCN(CC)Cc1ccc2cc(COC(=O)Nc3ccc(C(=O)NO)cc3)ccc2c1` it was 1660 nM (active).
The same measure, in the same setting: for `O=C(NNC(=O)c1ccc(CNS(=O)(=O)c2ccc(F)c(Cl)c2)cc1)c1ccccc1` the value was “inactive”; for `COc1ccccc1N1CCN(CCN(C(=O)C2CCCCC2)c2ccccn2)CC1`, “inactive”; for `CCCCCCCCCCCCCCCC(=O)OC[C@@H](NC(=O)C(Cl)Cl)[C@H](O)c1ccc([N+](=O)[O-])cc1`, “inactive”.
Consider `C[C@H]1Oc2cc(cnc2N)-c2c(nn(C)c2C#N)CN(C)C(=O)c2ccc(F)cc21`, for which the Potency result was “inactive”.
On the same count and under the same terms, in the case of `CC[C@H](CC[C@@H](C)[C@H]1CC[C@H]2[C@@H]3CC=C4C[C@@H](O)CC[C@]4(C)[C@@H]3CC[C@]12C)C(C)C` it was “inactive”.
On the same count and under the same terms, in the case of `Nc1ccn(C2CO[C@H](CO)O2)c(=O)n1` (stereo not given in full) it was “inactive”; in that of `COc1ncnc(NS(=O)(=O)c2ccc(N)cc2)c1OC`, 1870 nM (active).
As usually defined, the viability is a read-out of living cells in per cent, often relative to untreated cells. Take `CC(C)(C)[C@H](NC(=O)c1ccc(N)c(Cl)c1)C(=O)N1CCC[C@@H]1C(=O)N[C@H](C#N)CC(=O)O`: the viability was 112% [at 3.51 µM].
In the case of `COc1ccc(-c2oc3cc(OC)ccc3c2C(=O)c2ccc(C#N)cc2)cc1`, the Potency result is “inactive”.
As to `CC(C)C1CCC(C(=O)N[C@H](Cc2ccccc2)C(=O)O)CC1` (stereo not given in full), the Potency result was “inactive”.
Same read-out and setting: for `C[C@]12C=CC(=O)C=C1CC[C@@H]1[C@@H]2[C@@H](O)C[C@@]2(C)[C@@H]1CC[C@]2(O)C(=O)CO` the value was 6620 nM (active); for `CN(C)Cc1c(C(=O)NCCOc2ccc(C(=O)NO)cc2)oc2ccccc12`, 1180 nM (active); for `Cn1cc(C=CC(=O)c2cccc(F)c2)cc1C=CC(=O)NO`, “inactive”.
On the same count and under the same terms, for `O=C1CCCC(=O)C1C(=O)c1ccc(C(F)(F)F)cc1[N+](=O)[O-]` the value was “inactive”.
On the same count and under the same terms, in the case of `O=c1[nH]c(=O)n(C2CCCO2)cc1F` (stereo not given) it was “inactive”; in that of `CC1=C[C@@H]2[C@@H]([C@@H](O)C[C@@]3(C)[C@H]2C[C@@H](C)[C@]3(O)C(=O)CO)[C@@]2(C)Cc3cnn(-c4ccccc4)c3C=C12`, 37.2 nM (active).
On to `COc1ccc(-n2nc(C(N)=O)c3c2C(=O)N(c2ccc(N4CCCCC4=O)cc2)CC3)cc1`, for which the Potency result is “inactive”.
Same read-out and setting: for `CC(C)c1c(C(=O)Nc2ccccc2)c(-c2ccccc2)c(-c2ccc(F)cc2)n1CC[C@H](O)C[C@@H](O)CC(=O)O` the value was “inactive”; for `COc1cc2ncnc(Nc3ccc(F)c(Cl)c3)c2cc1OCCCN1CCOCC1`, 38200 nM (active).
For the molecule `CCC(C)CCCCC(=O)N[C@@H](CCN)C(=O)NC(C(=O)N[C@H](CCN)C(=O)N[C@@H]1CCNC(=O)C([C@@H](C)O)NC(=O)[C@@H](CCN)NC(=O)[C@@H](CCN)NC(=O)[C@@H](CC(C)C)NC(=O)[C@H](Cc2ccccc2)NC(=O)[C@H](CCN)NC1=O)[C@@H](C)O` (stereo partly drawn) ({Octanoyl(6-Me)}-[Dab][ξThr(3R)][dDab][dDab][Dab]F[dL][dDab][dDab][ξThr(3R)]; lactam 4-C), the Potency entry is “inactive”.
Take `CN1CCN(c2ccc(C(=O)Nc3n[nH]c4ccc(Cc5cc(F)cc(F)c5)cc34)c(NC3CCOCC3)c2)CC1`: the Potency is 4170 nM (active).
Still for that read-out and setting: for `O=C(O)c1cc(=O)c2c(OCC(O)COc3cccc4oc(C(=O)O)cc(=O)c34)cccc2o1` the value was “inactive”; for `CC(=O)OCC(CCn1cnc2cnc(N)nc21)COC(C)=O`, “inactive”.
On the same count and under the same terms, in the case of `CC(=O)O[C@]1(C(C)=O)CC[C@H]2[C@@H]3C=C(C)C4=CC(=O)CC[C@]4(C)[C@@H]3CC[C@@]21C` it was “inactive”; in that of `COc1cc2c(Oc3ccc(-c4cnc(Nc5ccc(F)cc5)n(C)c4=O)cc3F)ccnc2cc1OCCCN1CCOCC1`, 166 nM (active); in that of `Clc1ccccc1C(c1ccccc1)(c1ccccc1)n1ccnc1`, “inactive”.
Take `CC1(C)O[C@H]2CC(=O)OC[C@]23[C@H]2CC[C@@]4(C)[C@H](c5ccoc5)OC(=O)[C@H]5O[C@]54[C@]2(C)C(=O)C[C@@H]13`: the Potency entry was “inactive”.
On the same count and under the same terms, in the case of `O=c1[nH]nc(Sc2ncc([N+](=O)[O-])s2)n1-c1ccc2c(c1)OCCO2` it was 8330 nM (active).
`O=C(O)CCCCCC(=O)NN=C1CCCC1`: the Potency result is “inactive”.
On the same count and under the same terms, in the case of `COc1c(Cl)cc2c([nH]c3cnccc32)c1NC(=O)c1cccnc1C` it was “inactive”; in that of `NC1CCC(N[C@@H]2C[C@H]2c2ccccc2)CC1` (stereo not given in full), “inactive”; in that of `CN1[C@@H]2CCC[C@@H]1CC(NC(=O)c1nn(C)c3ccccc13)C2` (stereo not given in full), “inactive”.
On the same count and under the same terms, in the case of `CC1COc2c(N3CCN(C)CC3)c(F)cc3c(=O)c(C(=O)O)cn1c23` (stereo not given) it was “inactive”; in that of `O=C1NC(=O)C(=Cc2ccc3nccc(-c4ccncc4)c3c2)S1`, 935 nM (active).

Source of the values: PubChem BioAssay (NCATS).
